# Bioassay records from PubChem BioAssay.
# The list is not random: actives were taken first. Their share in the collection is about 13%.
# Pf growth 48h – inhibits P. falciparum growth in the first generation, 48 h; P. falciparum luciferase growth in erythrocytes, 48 h; Potency, µM (series often up to 28.7 µM), without a hit: top-dose activity change, negative = inhibition, usual class: inhibitors; 5.9% of 310,000 active; AID 504832; note: potency is the fitted concentration of half-maximal effect
#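 Erythrocytes infected with P. falciparum carrying an integrated firefly luciferase reporter (2% hematocrit, 0.1% parasitemia final) were exposed to compounds in RPMI 1640 with 0.5% Albumax at 37 C, 5% CO2. Growth inhibition was scored as reduced luminescence.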
# HCV inh – blocks hepatitis C virus | 3.4% of 340,000 active | Huh7.5.1 HCVcc-Cre infection, luciferase reporter, 44 h | AID 651820 | Potency, µM (top dose mostly 41.8 µM), for the others: at the highest dose activity change, negative = inhibition, actives largely listed as inhibitors; note: potency is the fitted concentration of half-maximal effect
#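 Whole-lifecycle infectious HCVcc-Cre system; cells 1,000/well, compound then virus (~0.5 moi) added 4 h after plating, 44 h culture. Luciferase read 15 sec following 15 min substrate incubation, room temp.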
# HCMV antiviral – blocks human cytomegalovirus replication; HFF cells, HCMV-luciferase reporter, 72 h; active compounds read low; activity change, negative = inhibition, % at 57.5 µM; 4.5% of 410,000 active; AID 1259415; in the data active = activity change below about -60%; inconclusive = no clear call, values can overlap the other calls; inactive = above about -39%
#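 After 16 h attachment at 37C, HFF cells received test compound and HCMV-luciferase (1 PFU/cell); reporter luminescence read 72 h later, data normalized against buffer-only and known inhibitor Salinomycin.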
# Pf growth 96h – P. falciparum growth inhibition at 96 hours; Potency, µM (top dose mostly 28.7 µM), inactives show top-dose activity change, negative = inhibition, actives largely listed as inhibitors; P. falciparum luciferase reporter growth, 96 h; 6.9% of 320,000 active; note: potency is the fitted concentration of half-maximal effect
#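 P. falciparum expressing integrated firefly luciferase, in erythrocytes at 2% hematocrit, 0.05% parasitemia, incubated with compounds 96 h at 37 C, 5% CO2. Growth inhibition read as loss of luminescence; two-generation exposure targets delayed-death apicoplast inhibitors.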
# An asterisk follows results filed as active; ? = inconclusive; nt = not tested or not shown; [ ] = remark or other dose. Unless noted, calls come from the whole dose curve; as a rule, active = well fitted inhibition curve with a large enough effect; inconclusive = small, poorly fitted or top-dose-only effect, or another doubt; inactive = no such curve, though single readings can be large or run the other way. % is set by controls: 0 for no effect and ±100 for the full control effect.
SMILES,Pf growth 48h,HCV inh,HCMV antiviral,Pf growth 96h
Cc1cccc(OCc2nc(C#N)c(N3CC(C)CC(C)C3)o2)c1 (stereo not drawn),nt,?,-27,13µM*
CCOC(=O)c1sc2nc(C)nc(NCc3cccnc3)c2c1C,?,-3%,?,?
COc1cccc(CNC(=O)c2cnc3c(-c4ccc(F)cc4)c(C)nn3c2C)c1,nt,nt,17,nt
CC(C)(C)NCC(O)COc1c(F)cc(Br)cc1F (stereo not drawn),12µM*,-3%,-12,nt
CC(C)C12CN3CC(C(C)C)(CN(C1)C3c1ccc(Cl)cc1)C2=O (stereo not drawn),nt,nt,16,nt
Cc1cc(C2=NNC(=NC3CC3)SC2)c(C)n1Cc1ccco1,-54%,?,-98*,?
CC(C)=NOc1cc(NC(=O)CCl)cc([N+](=O)[O-])c1,?,25µM*,-83*,?
Cc1ccc(NCCC(=O)c2cccs2)cc1,33%,12%,5,-20%
CC(=O)c1ccc(NC(=O)CCn2cccn2)cc1,nt,nt,19,nt
O=C(CCCSc1nc2ccccc2[nH]1)NCc1ccccc1F,9%,-14%,-36,1%
COc1cccc(C(C(=O)NC2CCCCC2)N(C(=O)c2cccs2)c2ccc3c(c2)OCO3)c1 (stereo not drawn),10µM*,?,-83*,-101%
COc1cc(/C=N/N2CCOCC2)ccc1OCc1ccc(Cl)cc1,6%,-29%,?,30%
Cc1ccc2c(c1)-c1nc(-c3ccc(Cl)cc3)cc(-c3coc4ccccc4c3=O)c1CO2,nt,nt,9,nt
CN(Cc1ccccc1)C(=O)c1ccc(NC(=O)Cc2ccc(NC(=O)C3CCN(C(=O)CCc4ccccc4)CC3)cc2)cc1,nt,?,-89*,nt
COc1ccc(C2/C(=C(/O)c3ccccc3)C(=O)C(=O)N2CO)cc1 (stereo not drawn),5%,-17%,-2,?
O=C(CCl)N(c1ccccc1)C1CCCCC1,10µM*,4µM*,-113*,13µM*
Cc1cncn1CCc1nc2c3ccccc3nc(SCC(=O)Nc3ccccc3F)n2n1,nt,nt,-67*,nt
Cc1cccc(N=C2NN=C(c3c(C)[nH]c4ccccc34)CS2)c1,2.6µM*,?,-99*,1.5µM*
O=C(NCCCN1CCOCC1)c1cc(-c2cccc(Br)c2)nc2ccccc12,?,?,-16,?
CCOC(=O)C1CCN(C(=O)c2[nH]c(C(F)(F)F)nc2-c2ccccc2)CC1,nt,nt,-8,nt
Cc1nn(-c2ccccc2)c2c1C(c1ccc([N+](=O)[O-])cc1)C(C#N)=C(N)O2 (stereo not drawn),59%,5%,-15,5%
Cc1csc(-c2cnn(-c3ccccc3)c2NC(=O)c2cccc(C(F)(F)F)c2)n1,nt,?,3,10µM*
COc1ccc(C(=O)CC(=O)c2ccc(C(C)(C)C)cc2)cc1,75%,?,13,3%
COc1ccccc1NC(=O)Cc1noc(CN(C)Cc2cccs2)n1,-22%,?,21,5.9µM*
CC(C)(C)OC(=O)N(Cc1ccccc1)Cc1ccccc1OCc1ccc(NC(=O)C2CCC2)cc1,nt,?,-90*,nt
SMILES,Pf growth 48h,HCV inh,HCMV antiviral,Pf growth 96h
Cc1ccc(NC(=S)Nc2ccc(OC(F)F)c(Cl)c2)cc1F,?,13µM*,?,?
COc1ccccc1NS(=O)(=O)c1cc(NC(=O)c2ccco2)ccc1N1CCOCC1,?,-28%,37,10µM*
Cc1cc(O)c(C(c2cccc(F)c2)N2CCN(c3ccccc3)CC2)c(=O)n1Cc1ccco1 (stereo not drawn),nt,nt,11,nt
Cc1ccc2cc(CN(Cc3ccco3)C(=O)c3ccccc3)c(=O)[nH]c2c1C,-15%,2%,-26,-10%
COC(=O)c1cc2sccc2n1Cc1ccc(F)cc1Cl,nt,nt,-20,nt
Cc1cccc(NC(=O)c2sc3cccc(Cl)c3c2Cl)c1,nt,nt,50,nt
CCN(CC)S(=O)(=O)c1cccc(NC(=O)CNc2cccc(S(=O)(=O)N3CCCC3)c2)c1,?,2.5µM*,-88*,?
COc1ccc2sc(N(CCCN(C)C)C(=O)c3nc4ccccc4s3)nc2c1,32%,4%,40,77%
Cc1cccc(Cn2cnc3c(nnn3Cc3ccc(Cl)cc3)c2=O)c1,?,4%,-12,4.1µM*
COc1ccc(CNCc2ccc(OC)c3ccccc23)cc1,1%,15%,?,2.3µM*
Cc1cccc(NC(=O)c2ccc(NC(C)c3ccccc3)c([N+](=O)[O-])c2)n1 (stereo not drawn),9.3µM*,?,5,-2%
CCn1c2ccccc2c2cc(/C=N/n3c(-c4cc(C)[nH]n4)n[nH]c3=S)ccc21,?,?,10,-15%
COc1ccc(CCNC(=O)c2cc(-c3cc(Cl)ccc3O)n[nH]2)cc1OC,?,?,?,-22%
Cc1c(-c2ccco2)[n+](=O)c2c(n1[O-])CCC2,18%,4%,-7,15µM*
OCCOc1ccc(CN2CCCC(N3CCN(c4ccc(F)cc4)CC3)C2)cc1 (stereo not drawn),-36%,-15%,-4,358%
Cn1c(=O)c2c(ncn2CCN(CCO)Cc2ccccc2)n(C)c1=O,7%,14%,9,7.4µM*
O=C(O)c1ccccc1Nc1ccccc1,5%,5µM*,-5,8%
O=C1c2cccnc2C(Nc2ccc(Cl)cc2)N1Cc1cccs1 (stereo not drawn),-16%,3%,-65*,?
Cc1cc(C(=O)OCC(=O)NCc2ccco2)c(C)n1-c1ccc(F)cc1,8.3µM*,?,?,?
Cc1ccnc(N2C(=O)c3cccc4c([N+](=O)[O-])ccc(c34)C2=O)c1,0%,11µM*,58,-13%
COc1ccccc1N(C)S(=O)(=O)c1ccc(C(=O)Nc2ncc(C)s2)cc1,?,14µM*,?,?
COc1ccc(NC(=O)CCn2cnnn2)cc1,nt,nt,2,nt
O=C(CN1CCN(S(=O)(=O)c2ccc(Br)s2)CC1)N1CCc2ccccc21,nt,nt,-16,nt
Cc1ccc(CCc2nnc(SCC(=O)Nc3ccccc3Cl)n2-c2ccccc2)o1,-9%,-24%,-34,-24%
C=CCn1c(NCCc2ccccc2)nc2c1c(=O)n(C)c(=O)n2C,-13%,?,-82*,-7%
O=C(Nc1ccc(F)c(F)c1)c1ccc(-n2cncn2)c([N+](=O)[O-])c1,?,22µM*,-18,?
CC(C)[C@@H](C(=O)NC1CC1)N1C(=O)N2CCc3c([nH]c4ccccc34)[C@@]2(C)C1=O,?,-23%,55,?
COC(=O)C(c1ccccc1)(c1cn(C)c2ccccc12)C(Nc1ccccc1)c1ccccc1 (stereo not drawn),nt,nt,-24,nt
COc1ccc(CCC2=NCCN2C(CC(C)C)c2nc3ccccc3[nH]2)cc1 (stereo not drawn),nt,nt,11,nt
